Structures are written as SMILES. Records with an inconclusive call do not appear. Unmarked numbers belong to inactive results. Activity calls are given as the source filed them. Unless noted, the call rests on the fitted dose curve; in most records, active means well fitted curve in the direction sought with a large enough effect in the repeat runs; inconclusive means weak or mixed curves; inactive means no such curve, though single readings can be large; an effect the other way counts as inactive or inconclusive.

Experiment [1] deals with Aryl hydrocarbon receptor (Homo sapiens) (UniProt P35869). Nature of the experiment: qHTS assay to identify small molecule that activate the aryl hydrocarbon receptor (AhR) signaling pathway (AID 743085). Further: nearly all actives have a fitted effect of over 15% in size. Further: potency means the concentration at half of the fitted maximal effect.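 On activation: HG2L7.5c1 human HepG2 liver cells with stably integrated DRE-driven firefly reporter; series mostly up to about 70 µM.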 In short, it runs like this: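 Measured in HG2L7.5c1 cells: CellTiter-Fluor signal (30 min incubation, 37C) for viability, then luciferase luminescence (30 min, room temperature). Compound contact time was 24 h at 37C, following a 5 h pre-incubation.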
(Quantitative high-throughput screening tests each substance at several concentrations.)

Experiment [2] can be described thus: qHTS assay to identify small molecule that activate the aryl hydrocarbon receptor (AhR) signaling pathway - cell viability counter screen (AID 743086).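 Further: HepG2 liver cells carrying the AhR DRE luciferase reporter; series mostly up to about 70 µM; nearly all actives have a fitted effect of over 45% in size.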 In a few lines:
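HepG2-AhR-luc (HG2L7.5c1) cells, 4000/well, were preincubated 5 h at 37C, exposed to compound in qHTS format for 24 hr at 37C, then given CellTiter-Fluor for 30 min; viability was read as fluorescence in the reporter wells.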

Experiment [3] deals with Peroxisome proliferator-activated receptor gamma (Homo sapiens) (UniProt P37231). Nature of the experiment: qHTS assay to identify small molecule agonists of the peroxisome proliferator-activated receptor gamma (PPARg) signaling pathway (AID 743094; active means well fitted activation curve with a large enough effect in the signal ratio in the repeat runs, not every such curve was filed as active; the % refers to the signal ratio). In a few lines:
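HEK293H PPARg-bla cells, 5 h settle at 37C/5% CO2; compound (DMSO) 17 h, 37C; B/G FRET substrate 1 h RT; fluorescence intensity read-out. qHTS format.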

Experiment [4] shares this target. Nature of the experiment: qHTS assay to identify small molecule antagonists of the peroxisome proliferator-activated receptor gamma (PPARg) signaling pathway (AID 743191; calls by dose curve; further: series mostly up to about 63 µM; nearly all actives have a fitted effect of over 30% in size). In a few lines:
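GeneBLAzer PPARg UAS-bla HEK293H cells carrying a UAS-driven beta-lactamase reporter were plated at 3000 cells/well, preincubated 5 h at 37C, then given compound for 17 h at 37C; LiveBLAzer B/G FRET substrate was read after 1 h at room temperature.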

The nature of experiment [5]: qHTS assay to identify small molecule antagonists of the peroxisome proliferator-activated receptor gamma (PPARg) signaling pathway - cell viability counter screen (AID 743194). Further: nearly all actives have a fitted effect of over 55% in size. In a few lines:
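PPARg-UAS-bla HEK293H cells were plated, rested 5 h at 37 C, then treated with compounds plus rosiglitazone (50 nM final) for 17 h at 37 C; viability was then read by CellTiter-Glo luminescence after 30 min at room temperature.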

Experiment [6] is described as follows: qHTS assay for small molecule agonists of the antioxidant response element (ARE) signaling pathway - cell viability counter screen (AID 743203; calls by dose curve; further: nearly all actives have a fitted effect of over 55% in size). In short, it runs like this:
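Luminescence read-out (CellTiter-Glo, 30 min at room temperature) measured cell viability in the same wells as the ARE beta-lactamase reporter. HepG2 ARE-bla cells were treated with compounds for 16 hrs at 37C/5% CO2.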

Experiment [7] can be described thus: qHTS assay for small molecule activators of the heat shock response signaling pathway - cell viability counter screen (AID 743209). Further: nearly all actives have a fitted effect of over 50% in size. In short, it runs like this: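 HSE-bla HeLa; 1500 cells/well; overnight 37 C, 5% CO2; compound 5 h 37 C; LiveBLAzer B/G substrate 2.5 h RT; CellTiter-Glo 30 min RT; luminescence.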
For experiment [8], the target named is Peroxisome proliferator-activated receptor delta (Homo sapiens) (UniProt Q03181). The experiment is described as follows: qHTS assay to identify small molecule agonists of the peroxisome proliferator-activated receptor delta (PPARd) signaling pathway (AID 743212; calls by dose curve). In a few lines:
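Beta-lactamase reporter read by fluorescence (LiveBLAzer B/G FRET, 2 h, room temperature). Test agents, in DMSO, incubated at 37 C with PPARd-bla HEK293H cells.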

The nature of experiment [9]: qHTS assay to identify small molecule antagonists of the peroxisome proliferator-activated receptor delta (PPARd) signaling pathway - cell viability counter screen (AID 743213). Further: nearly all actives have a fitted effect of over 50% in size. In short, it runs like this:
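Same-well viability: cells pre-incubated 5 h, dosed with compound plus 300 nM L165041, kept 17 h at 37 C, FRET substrate 2 h RT, then CellTiter-Glo 30 min RT and luminescence.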

Experiment [10] can be described thus: qHTS assay to identify small molecule antagonists of the farnesoid-X-receptor (FXR) signaling pathway - cell viability counter screen (AID 743221; active means well fitted cell-killing curve with a large enough effect in the repeat runs, not every such curve was filed as active; further: nearly all actives have a fitted effect of over 50% in size). In a few lines: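 Compound effects on cell number were measured as CellTiter-Glo luminescence in HEK 293T cells expressing FXR-UAS-bla, after 16 h at 37 C with 50 uM CDCA (final).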
Experiment [11] concerns the target Vitamin D3 receptor (Homo sapiens) (UniProt P11473). Nature of the experiment: qHTS assay to identify small molecule agonists of the vitamin D receptor (VDR) signaling pathway (AID 743222; calls by dose curve). In a few lines:
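Beta-lactamase reporter readout (LiveBLAzer B/G FRET, 2 h RT) in VDR-bla cells after 16 h compound treatment at 37C, 5% CO2; cells pre-incubated 4 h before pin transfer of DMSO solutions.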

A short description of experiment [12]: qHTS assay for small molecule activators of the heat shock response signaling pathway (AID 743210; active means well fitted activation curve with a large enough effect in the signal ratio in the repeat runs, with a control signal flat, not every such curve was filed as active; the % refers to the signal ratio; further: series mostly up to about 63 µM). In short, it runs like this: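 Heat shock element–beta-lactamase HeLa reporter cells; qHTS with compounds for 5 h at 37 C; detection by FRET substrate fluorescence after 2.5 h at RT.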
A short description of experiment [13]: qHTS assay to identify small molecule agonists of the peroxisome proliferator-activated receptor delta (PPARd) signaling pathway - cell viability counter screen (AID 743211). Further: nearly all actives have a fitted effect of over 55% in size. In short, it runs like this:
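Following 5 h plating at 37 C and 5% CO2, PPARd UAS-bla HEK293H cells took up test compounds for 17 h. Viability was quantified by luminescence 30 min after CellTiter-Glo addition at room temperature.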

A short description of experiment [14]: qHTS assay to identify small molecule agonists of the farnesoid-X-receptor (FXR) signaling pathway - cell viability counter screen (AID 743218). Further: nearly all actives have a fitted effect of over 45% in size. In short, it runs like this:
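Luminescence from CellTiter-Glo, read after 30 min at RT, reports viability of GeneBLAzer FXR-UAS-bla HEK 293T cells treated 16 h with compounds in the wells used for the beta-lactamase reporter.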

A short description of experiment [15]: qHTS assay to identify small molecule agonists of the vitamin D receptor (VDR) signaling pathway - cell viability counter screen (AID 743224). Further: series mostly up to about 63 µM; nearly all actives have a fitted effect of over 50% in size. In a few lines:
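Cytotoxicity counter screen: VDR-bla cells, 16 h compound exposure at 37C, 5% CO2; CellTiter-Glo luminescence, 30 min RT, same wells as bla read.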

The target in experiment [16] is Vitamin D3 receptor (Homo sapiens) (UniProt P11473). Nature of the experiment: qHTS assay to identify small molecule antagonists of the vitamin D receptor (VDR) signaling pathway (AID 743223; active means well fitted inhibition curve with a large enough effect in the signal ratio in the repeat runs, not every such curve was filed as active; the % refers to the signal ratio). In a few lines:
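Beta-lactamase activity in VDR-bla cells is measured by FRET substrate fluorescence (2 h, room temperature) after cells spend 16 h at 37C with test compound and 3 nM final 1alpha,25-dihydroxyvitamin D3.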

Experiment [17] has as its target Peroxisome proliferator-activated receptor delta (Homo sapiens) (UniProt Q03181). Nature of the experiment: qHTS assay to identify small molecule antagonists of the peroxisome proliferator-activated receptor delta (PPARd) signaling pathway (AID 743215; active means well fitted inhibition curve with a large enough effect in the signal ratio in the repeat runs, not every such curve was filed as active; the % refers to the signal ratio;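 further: cells stimulated with agonist L165041 at 300 nM final during compound exposure; series mostly up to about 62 µM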). In short, it runs like this: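 HEK293H GeneBLAzer PPARd UAS-bla reporter cells; cpd + L165041 300 nM final, 17 h 37 C; LiveBLAzer B/G FRET substrate 2 h RT; fluorescence intensity read-out. Antagonist mode.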

In experiment [18] the target is Bile acid receptor (Homo sapiens) (UniProt Q96RI1). The experiment is described as follows: qHTS assay to identify small molecule antagonists of the farnesoid-X-receptor (FXR) signaling pathway (AID 743217; active means well fitted inhibition curve with a large enough effect in the signal ratio in the repeat runs, not every such curve was filed as active; the % refers to the signal ratio). In short, it runs like this: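 Read-out: beta-lactamase FRET fluorescence (LiveBLAzer B/G substrate, 2 h, room temperature) in GeneBLAzer FXR-UAS-bla HEK 293T cells. Compounds were co-dosed with 50 uM chenodeoxycholic acid (final) and incubated 16 h at 37 °C.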

Experiment [19] has the same target. The experiment is described as follows: qHTS assay to identify small molecule agonists of the farnesoid-X-receptor (FXR) signaling pathway (AID 743220; active means well fitted activation curve with a large enough effect in the signal ratio in the repeat runs, not every such curve was filed as active; the % refers to the signal ratio). In short, it runs like this: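 FXR-UAS-bla HEK 293T cells carrying a UAS-driven beta-lactamase reporter were plated for 5 h at 37C/5% CO2, then exposed to DMSO-dissolved Tox21 10K compounds for 16 h at 37C. A LiveBLAzer B/G FRET substrate was loaded for 2 h at room temperature before fluorescence reading.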

The nature of experiment [20]: qHTS assay for small molecule agonists of the antioxidant response element (ARE) signaling pathway (AID 743202; active means well fitted activation curve with a large enough effect in the signal ratio in the repeat runs, not every such curve was filed as active; the % refers to the signal ratio). In short, it runs like this: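 Following a 16 h, 37 C exposure of reporter HepG2 cells (ARE-driven beta-lactamase, 2,000 cells/well) to compounds, FRET substrate was applied for 2 h at room temperature and fluorescence intensity recorded.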

Chain of Peroxisome proliferator-activated receptor delta (Homo sapiens) (Q03181 whole entry, looked up): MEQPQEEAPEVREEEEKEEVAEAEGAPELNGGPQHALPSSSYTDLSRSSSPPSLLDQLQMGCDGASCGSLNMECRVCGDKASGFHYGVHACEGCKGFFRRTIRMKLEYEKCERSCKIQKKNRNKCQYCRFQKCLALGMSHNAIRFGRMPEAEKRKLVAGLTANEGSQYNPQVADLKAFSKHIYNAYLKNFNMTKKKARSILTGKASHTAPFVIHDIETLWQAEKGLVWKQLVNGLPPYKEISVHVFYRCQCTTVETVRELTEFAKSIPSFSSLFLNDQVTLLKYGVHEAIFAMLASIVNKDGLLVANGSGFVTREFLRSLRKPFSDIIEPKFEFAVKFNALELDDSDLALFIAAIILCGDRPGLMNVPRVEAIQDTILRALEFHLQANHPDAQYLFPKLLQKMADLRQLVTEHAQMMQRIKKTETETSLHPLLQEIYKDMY
Chain of Vitamin D3 receptor (Homo sapiens) (P11473 whole entry, looked up): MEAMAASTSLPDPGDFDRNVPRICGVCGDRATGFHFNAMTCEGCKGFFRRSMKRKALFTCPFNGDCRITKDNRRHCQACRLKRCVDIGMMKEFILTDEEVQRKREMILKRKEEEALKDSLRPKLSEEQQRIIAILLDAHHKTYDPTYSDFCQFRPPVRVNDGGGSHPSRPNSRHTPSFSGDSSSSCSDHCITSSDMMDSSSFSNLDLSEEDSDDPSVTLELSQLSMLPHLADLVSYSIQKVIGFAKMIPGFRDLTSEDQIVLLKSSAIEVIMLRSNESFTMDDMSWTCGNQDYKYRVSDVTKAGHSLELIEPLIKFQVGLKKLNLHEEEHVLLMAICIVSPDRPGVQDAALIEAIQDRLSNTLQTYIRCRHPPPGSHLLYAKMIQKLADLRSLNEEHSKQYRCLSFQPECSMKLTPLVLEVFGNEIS
Chain of Aryl hydrocarbon receptor (Homo sapiens) (P35869 whole entry, looked up): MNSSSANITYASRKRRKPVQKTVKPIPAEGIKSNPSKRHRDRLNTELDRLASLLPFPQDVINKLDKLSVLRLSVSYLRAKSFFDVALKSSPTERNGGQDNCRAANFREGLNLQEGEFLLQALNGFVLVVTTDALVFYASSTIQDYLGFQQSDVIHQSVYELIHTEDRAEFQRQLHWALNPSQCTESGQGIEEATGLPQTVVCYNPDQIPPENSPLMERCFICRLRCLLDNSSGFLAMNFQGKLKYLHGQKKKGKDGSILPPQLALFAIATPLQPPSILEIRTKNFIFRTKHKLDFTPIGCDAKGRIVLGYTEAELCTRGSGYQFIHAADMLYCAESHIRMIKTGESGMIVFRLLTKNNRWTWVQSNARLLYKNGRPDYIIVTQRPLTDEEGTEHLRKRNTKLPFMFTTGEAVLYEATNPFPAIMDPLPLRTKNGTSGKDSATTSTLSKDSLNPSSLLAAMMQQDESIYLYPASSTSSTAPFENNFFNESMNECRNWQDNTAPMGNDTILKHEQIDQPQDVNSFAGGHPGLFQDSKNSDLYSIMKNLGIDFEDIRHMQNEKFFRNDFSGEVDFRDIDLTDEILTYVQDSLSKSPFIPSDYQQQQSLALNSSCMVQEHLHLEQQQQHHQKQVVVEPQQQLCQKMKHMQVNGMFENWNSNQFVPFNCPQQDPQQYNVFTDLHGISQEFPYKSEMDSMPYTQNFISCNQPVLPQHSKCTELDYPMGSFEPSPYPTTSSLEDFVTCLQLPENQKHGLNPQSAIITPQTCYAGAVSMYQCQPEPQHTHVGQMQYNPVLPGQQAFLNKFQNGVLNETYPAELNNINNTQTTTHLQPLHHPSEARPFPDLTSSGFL
Chain of Peroxisome proliferator-activated receptor gamma (Homo sapiens) (P37231 whole entry, looked up): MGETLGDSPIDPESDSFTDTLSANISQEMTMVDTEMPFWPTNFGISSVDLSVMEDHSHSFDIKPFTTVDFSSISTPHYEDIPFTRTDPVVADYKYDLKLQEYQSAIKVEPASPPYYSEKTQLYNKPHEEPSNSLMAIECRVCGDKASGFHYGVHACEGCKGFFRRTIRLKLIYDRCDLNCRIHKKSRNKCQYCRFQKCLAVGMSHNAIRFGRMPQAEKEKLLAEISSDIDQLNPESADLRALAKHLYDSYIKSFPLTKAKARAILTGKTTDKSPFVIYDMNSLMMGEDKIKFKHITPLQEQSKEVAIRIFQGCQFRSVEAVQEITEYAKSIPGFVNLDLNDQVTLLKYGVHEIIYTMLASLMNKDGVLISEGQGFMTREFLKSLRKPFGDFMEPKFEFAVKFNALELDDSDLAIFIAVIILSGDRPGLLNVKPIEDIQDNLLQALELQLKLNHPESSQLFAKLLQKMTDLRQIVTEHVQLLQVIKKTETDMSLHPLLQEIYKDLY
Chain of Bile acid receptor (Homo sapiens) (Q96RI1 whole entry, looked up): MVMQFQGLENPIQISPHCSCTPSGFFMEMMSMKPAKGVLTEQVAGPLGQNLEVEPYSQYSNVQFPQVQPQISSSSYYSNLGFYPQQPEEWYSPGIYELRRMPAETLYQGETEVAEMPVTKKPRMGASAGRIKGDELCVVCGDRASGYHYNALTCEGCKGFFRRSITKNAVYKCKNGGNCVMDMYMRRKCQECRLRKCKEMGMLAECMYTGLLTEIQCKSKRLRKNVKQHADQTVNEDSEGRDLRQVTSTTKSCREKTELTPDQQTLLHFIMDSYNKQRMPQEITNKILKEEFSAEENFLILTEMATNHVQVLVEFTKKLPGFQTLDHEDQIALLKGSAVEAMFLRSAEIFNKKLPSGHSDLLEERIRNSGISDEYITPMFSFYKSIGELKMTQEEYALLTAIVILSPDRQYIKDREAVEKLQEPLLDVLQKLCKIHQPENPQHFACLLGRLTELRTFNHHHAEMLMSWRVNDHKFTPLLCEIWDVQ

For `CC1=C(C(=O)O)N2C(=O)[C@@H](NC(=O)[C@H](N)C3=CCC=CC3)[C@H]2SC1`, the Potency result in experiment [1], in experiment [2], in experiment [3] and in experiment [7] was “inactive” each time. Moreover, the result in [4], in experiment [5], in experiment [6], in [8], in [9] and in [10] was inactive. Also, the call in experiment [11] was inactive.

As to `CC1=NN(c2ccc(S(=O)(=O)O)cc2)C(=O)C1`, the Potency entry in experiment [1], in experiment [2], in experiment [3] and in experiment [7] was “inactive” throughout. Further, the call in [4], in [5], in experiment [6], in [12], in [13] and in experiment [9] was inactive. The call in experiment [14], in [11] and in [15] was inactive.

For `CCC(C)C(C)=O` (centres undefined), the Potency entry in experiment [1], in experiment [2], in [3] and in [7] was “inactive” in each case. The molecule was classed as inactive in [4], in experiment [5], in experiment [6], in experiment [12], in experiment [13] and in experiment [8]. Moreover, the molecule was called inactive in [9], in [14], in experiment [11], in [16] and in experiment [15].

With `CC/C(C)=N\O[Si](C)(O/N=C(\C)CC)O/N=C(\C)CC`, in experiment [1], the Potency was 24.7 µM (active). Moreover, the Potency result in [2], in experiment [3] and in experiment [7] was “inactive” throughout. In addition, the outcome in experiment [4], in [5], in experiment [6], in experiment [12], in experiment [8] and in experiment [9] was inactive. Also, the outcome in experiment [17], in experiment [18], in experiment [14], in [19], in [10] and in experiment [11] was inactive. Besides, in experiment [15], the outcome was inactive.

For `O=C(Cn1ccnc1[N+](=O)[O-])NCc1ccccc1`, the Potency result in [1], in experiment [2], in experiment [3] and in experiment [20] was “inactive” each time. For the same molecule, the molecule was called inactive in [4], in experiment [5], in experiment [6], in [12], in [13] and in experiment [8]. Moreover, the molecule was classed as inactive in [9], in experiment [17], in experiment [18], in experiment [14], in experiment [19] and in experiment [15].

As for `CC(=O)O[C@@H]1CC2CCC1(C)C2(C)C` (some centres undefined), the Potency entry in [1], in experiment [2], in experiment [3] and in experiment [7] was “inactive” throughout. Moreover, the molecule was called inactive in experiment [4], in experiment [5], in experiment [6], in experiment [12], in experiment [9] and in [18]. Further, the molecule was classed as inactive in experiment [14], in experiment [19], in experiment [10], in [11] and in experiment [16].

On to `CCCCCC(C)O` (centres undefined), for which the Potency result in experiment [1], in experiment [2], in [3] and in [20] was “inactive” in each case. Besides, the molecule was called inactive in experiment [4], in experiment [5], in experiment [12], in experiment [13], in [8] and in experiment [9]. In addition, the call in experiment [17], in [14], in experiment [10], in [11], in [16] and in [15] was inactive.

On to `CC(=O)O[Si](C)(OC(C)=O)OC(C)=O`, for which the Potency result in [1], in experiment [2], in experiment [3] and in experiment [20] was “inactive” in each case. Also, the outcome in [4], in experiment [5], in experiment [6], in experiment [13], in [8] and in experiment [17] was inactive. For the same molecule, the molecule was classed as inactive in experiment [10], in [11], in experiment [16] and in [15].

Regarding `CCNC(=O)NCc1cccc(Cl)c1`, the Potency entry in [1], in experiment [2] and in [3] was “inactive” in each case. Besides, the result in [4], in experiment [5], in [6], in experiment [12], in experiment [13] and in [8] was inactive. The outcome in experiment [9], in experiment [17], in experiment [18], in experiment [14], in experiment [19] and in experiment [11] was inactive. Besides, the call in [16] and in [15] was inactive.

The values above are taken from PubChem BioAssay (Tox21).
